Source: PubChem BioAssay (National Center for Advancing Translational Sciences (NCATS))
In the library only some 19% were active in any assay of this set; here they are far more common.
IL-1B inflam inh = inflammasome signaling inhibition, IL-1 beta readout | THP-1 LPS/ATP IL-1B secretion, AlphaLISA, 16 h; hits give low values | activity change, % at 57.5 µM | hit rate 4.7% among 360,000; in the data active = activity change below about -50%; inconclusive = mostly about -30% to -49%
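THP-1 cells pretreated 1 hr with compounds (up to 57.5 uM final), then stimulated with LPS (250 ng/mL final) plus ATP (1.25 mM final); secreted IL-1B measured by AlphaLISA after 16 hr, decreased signal indicating inhibition.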
DT40 TDP1 CPT = growth inhibition of DT40 Tdp1-/-;hTDP1 cells with camptothecin (screen for TDP1 inhibitors) | chicken DT40 Tdp1-/-;hTDP1 cells + 20 nM CPT, ATP luminescence, 48 h | Potency, µM (highest dose often 46.2 µM), for the others: at the highest dose activity change, negative = growth inhibition, usual class: inhibitors | hit rate 12% among 420,000 | AID 686979; also: potency is read from the fitted curve at half-maximal effect; nearly all actives have a fitted effect of over 55% in size
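Chicken DT40 Tdp1-/- cells complemented with human TDP1, 400 cells/well, exposed to compounds plus 20 nM camptothecin for at least 48 h at 37 C; viability read as ATP content by CellTiter-Glo luminescence.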
HT1080NT lethal = kills 2HG-producing HT-1080-NT fibrosarcoma cells. HT-1080-NT fibrosarcoma viability, CellTiter-Glo ATP luminescence, 48 h. Potency, µM (doses to about 46.1 µM), for the others: top-dose activity, negative = less viability, most hits filed as cytotoxic. hit rate 1.6% among 360,000. AID 686970;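 also: NT is the 2HG producing partner of a matched IDH1 knockdown line; potency is read from the fitted curve at half-maximal effect; 0% = DMSO-treated cells and -100% = media-only wells without cells; nearly all actives have a fitted effect of over 55% in size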
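Luminescent CellTiter-Glo readout after 48 hours of compound exposure at 37 degrees C defined viability of HT-1080-NT cells. Activity was normalized to DMSO wells and cell-free media wells; concentration-response curves were fitted and assigned curve classes.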
DT40 TDP1 no CPT = qHTS for Inhibitors of human tyrosyl-DNA phosphodiesterase 1 (TDP1): qHTS in cells in absence of CPT. DT40 Tdp1-/- hTDP1 cells, no CPT, ATP luminescence, 48 h. Potency, µM (titrated, usually from 46.2 µM), for inactives: at the highest dose activity change, negative = growth inhibition, most hits filed as inhibitors. hit rate 15% among 420,000. AID 686978, 2013; also: potency is read from the fitted curve at half-maximal effect; nearly all actives have a fitted effect of over 55% in size
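Chicken DT40 Tdp1-/- cells stably complemented with human TDP1 were seeded at 400 cells/well with DMSO in place of 20 nM camptothecin. After compound pinning, cells grew at least 48 hr at 37 °C; viability read by CellTiter-Glo luminescence.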
HT1080 IDH1KD tx = HT-1080 IDH1 knockdown cell toxicity (counter line). HT-1080 IDH1 knockdown viability, ATP luminescence, 48 h. Potency, µM (top dose mostly 46.1 µM), without a hit: at the highest dose activity, negative = toxicity, usual class: cytotoxic. hit rate 2% among 360,000. AID 686971;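 also: potency is read from the fitted curve at half-maximal effect; 0% = DMSO wells and -100% = cell-free medium wells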
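Knockdown cells (IDH1KD HT-1080) received compounds 2 h after plating at 750 cells/well and were kept 48 h at 37 °C in 5% FBS RPMI. A CellTiter-Glo luminescence read gave % activity for curve fitting.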
* = called active by the depositor; ? = inconclusive; / = no result shown; [ ] = remark or other dose. Unless noted, calls follow the shape of the dose curve; as a rule, active = well fitted curve in the direction sought with a large enough effect; inconclusive = small, poorly fitted or top-dose-only effect, or another doubt; inactive = no such curve, though single readings can be large; an effect the other way counts as inactive or inconclusive. Unless noted, % is scaled to controls: 0 for no effect and ±100 for the full control effect.

SMILES | IL-1B inflam inh | DT40 TDP1 CPT | HT1080NT lethal | DT40 TDP1 no CPT | HT1080 IDH1KD tx
Cc1ccc(S(=O)(=O)NC(=O)C2(C)CCN2C(=O)c2ccc(C(F)(F)F)nc2C)cc1 (configuration not stated) | -14 | -4% | 20% | -5% | 6%
COc1ccc(Cn2c(CCC(=O)O)nc3cccnc32)cc1 | 0 | -26% | 9%[9.24 µM] | -2% | -4%
COc1ccc(OC)c(NC(=O)Nc2nnc(N3CCCCC3C)s2)c1 (configuration not stated) | -11 | ? | -26% | ? | ?
CC(Oc1ccc(Br)cc1)C(=O)Nc1ccc(N2CCOCC2)cc1N1CCOCC1 (configuration not stated) | -13 | ? | -1% | ? | 15%
COc1ccc(COc2cc(-c3cccc(OC)c3)nc3ccc(NC(=O)c4cccnc4)cc23)cc1 | 18 | ? | ? | ? | ?
CCCCNC(=S)NNC(=O)c1nn(C)cc1Cl | -17 | -9% | 23% | -27% | 14%
CCc1nc2c(OCc3ccc(Cl)cc3)cccn2c1N(C)C(=O)c1ccco1 | -62* | 16µM* | ? | 21µM* | ?
CC(C)c1ccc(NC2CCCN(C(=O)c3n[nH]c4c3CCC4)C2)cc1 (configuration not stated) | ? | 18µM* | 2% | ? | -29%
O=C(Nc1nnc(-c2ccc(Cl)cc2)o1)c1cccc(N2C(=O)CCC2=O)c1 | 13 | -19% | -3% | -15% | -1%
CCOc1ccccc1N1CCN(C(=O)c2cc3c(C)cc(C)cc3[nH]2)CC1 | ? | ? | ? | 23µM* | ?
NC(=O)CSc1n[nH]c(=O)n1CCc1ccccc1 | 5 | 9% | 21% | 1% | 14%
O=C(Cn1ccc(=O)[nH]c1=O)Nc1ccc(O)c([N+](=O)[O-])c1 | 10 | -2% | 11% | 0% | 16%
COc1ccc(OC)c(-c2cc(Cl)c3c(c2)CC(CNC(=O)C(C)N2CCOCC2)O3)c1 (configuration not stated) | / | -1%[9.04 µM] | / | ? | /
O=C1c2ccccc2NC(c2cc(Br)c3c(c2)OCO3)N1Cc1ccco1 (configuration not stated) | / | ? | / | 18µM* | /
CCc1nc2c(OCc3ccc(F)c(F)c3)cccn2c1N(C)C(=O)c1cccs1 | -6 | ? | -1% | 23µM* | -4%
CC(C)Oc1cccc(NC(=O)C2CCN(S(=O)(=O)Cc3ccccc3)CC2)c1 | / | 13µM* | / | ? | /
O=C(Cc1ccccc1)NCC(=O)Nc1cccc(Cl)c1 | 9 | -3% | -17% | 3% | -3%
O=C(CCC(=O)N1CCOCC1)Nc1ccc(Cl)c(Cl)c1 | 11 | -4% | -11% | 2% | -12%
CNc1nc(Oc2cccc(F)c2)c2sccc2n1 | 24 | -24% | 15% | -26% | 1%
O=C(Cc1c[nH]c2ccccc12)N[C@@H](Cc1c[nH]c2ccccc12)C(=O)O | 13 | 1% | -2% | -2% | 8%
COc1ccccc1Oc1cc(C#N)c(C#N)cc1-n1nnc2ccccc21 | ? | 23µM* | ? | 18µM* | ?
C=CCn1c(N)cc(=O)nc1SCC(=O)N1CCN(c2ccc(F)cc2)CC1 | -5 | -14% | 9% | -4% | -5%
CC(=O)Oc1ccc(C23c4ccccc4C2(OC(C)=O)c2cc(OC(C)=O)ccc23)cc1 (configuration not stated) | -93* | 23µM* | 7.3µM* | ? | 7.3µM*
Cc1ccc(NC(=O)c2ccc(NCCN)c([N+](=O)[O-])c2)cc1 | -9 | ? | -3% | ? | 0%
COc1ccc(-n2c(CCC(=O)O)ccc2-c2ccc(F)cc2)c(OC)c1 | 13 | 2% | 1% | -1% | 5%
SMILES | IL-1B inflam inh | DT40 TDP1 CPT | HT1080NT lethal | DT40 TDP1 no CPT | HT1080 IDH1KD tx
COc1cccc(CNC(=O)CCc2ccc(OC)c(OC)c2)c1 | 4 | 13% | -3% | -6% | -2%
Cc1ccc2nc(-c3ccccc3)cc(C(=O)N3CCN(c4ccccc4O)CC3)c2c1 | -23 | ? | 0% | ? | ?
O=C(Nc1nc2ccccc2s1)c1ccc(N2CCCCC2)c([N+](=O)[O-])c1 | -11 | 23µM* | -20% | 15µM* | -9%
CCC1(c2ccccc2)NC(=O)N(CC(=O)NCc2ccc(C)cc2)C1=O (configuration not stated) | -21 | -3% | -1% | -19% | 4%
CC(=O)Sc1nc(-c2ccccc2)[nH]c1S(=O)(=O)c1ccc(C)cc1 | -5 | 18µM* | 6% | 21µM* | 18%
COc1ccc(OC)c(-c2csc(NC(=O)CSc3nnnn3C)n2)c1 | -10 | -4% | 13% | -1% | 13%
COc1cc(OC)c(NC(=O)Cn2cnc3c(nc4n3CCCCC4)c2=O)cc1Cl | / | -11% | / | -16% | /
CC[C@H](C)[C@H](NC(=O)[C@H](CCCN=C(N)N)NC(=O)[C@H](CCCN=C(N)N)NC(=O)[C@H](CC(C)C)NC(=O)[C@H](Cc1ccccc1)NC(=O)CNC(=O)CN)C(=O)N[C@@H](CCCN=C(N)N)C(=O)N1CCC[C@H]1C(=O)N[C@@H](CCCCN)C(=O)N[C@@H](CC(C)C)C(=O)N[C@@H](CCCCN)C(=O)O | / | 2%[4.12 µM] | / | -8%[4.12 µM] | /
CC[C@@H]1CC2=C(C(=O)OC(C)(C)O2)[C@@H](c2ccc(Cl)cc2)O1 | 9 | -19% | 2% | -22% | 0%
COc1cc(-c2noc(CN3CCN(c4cccc(Cl)c4)CC3)n2)cc(OC)c1OC | / | 16µM* | / | 21µM* | /
CC1CN(C(=O)/C(C#N)=C2\N=C(NC(=O)c3ccc(F)cc3)c3ccccc32)CC(C)O1 (configuration not stated) | -8 | -12% | 1% | -18% | 5%
CCOC(=O)c1c(C)c(-c2ccccc2)n(CC(=O)Nc2cccc(C)c2C)c1C | / | 13µM* | / | 15µM* | /
CNC(=O)c1c(NC(=O)c2ccc(S(=O)(=O)N3CCCCC3C)cc2)sc2c1CCC2 (configuration not stated) | / | 13µM* | / | 15µM* | /
Cc1nc2cc(C(=O)OCC(=O)NC34CC5CC(CC(C5)C3)C4)ccc2n1-c1ccccc1 | -66* | 6% | -13% | ? | 3%
O=C(c1ccc2c(c1)OCO2)C1CCCN(C(=O)C2CCOCC2)C1 (configuration not stated) | 1 | -4% | 22% | -14% | 23%
CC(=O)Nc1cccc(NC(=O)c2csc(C)c2)c1 | -2 | -1% | 4% | 12% | 9%
